The source of these data is PubChem BioAssay (NCATS).

Records with an inconclusive call do not appear. Calls of active or inactive are those of the source. The call rests on the fitted dose curve; in most records, active means well fitted cell-killing curve with a large enough effect; inconclusive means small, poorly fitted or top-dose-only effect; inactive means no such curve, though single readings can be large or run the other way. Residues, ends and D or L forms follow the SMILES beside them. *: point of attachment. Cbz = O=C(OCc1ccccc1)*
Potency means the concentration at half of the fitted maximal effect.

This assay in a line: qHTS of pediatric cancer cell lines to identify multiple opportunities for drug repurposing: Primary screen for SJ-GBM2 cells (AID 1347091). Particulars: SJ-GBM2 viability, CellTiter-Glo luminescence, 48 h; series mostly up to 46 µM; activity change, negative = cytotoxic: at the top concentration. From the text: Drug repurposing or repositioning has been offered as a strategy for drug development in oncology programs. This approach has special potential for childhood cancers and other rare or orphan diseases, where the expected return on new drug development has been a disincentive to pharmaceuticals.
In this project we exploit the poly-pharmacology of drugs to discover new indications via phenotypic screening of a panel of 19 well-characterized cell lines derived from solid tumors seen in children and adolescents. The goal is to identify approved drugs with previously unrecognized anticancer properties that has the potential to reveal new mechanisms and biological processes involved in carcinogenesis or drug resistance. We employed a titration-based paradigm (quantitative high-throughput screening or qHTS), where all compounds were tested at multiple concentrations for their effect on cell viability. Concentration-response curves (CRCs) were derived directly from the primary screen, and both potency and efficacy values were used to identify compounds with robust bioactivity profiles. We screened the NIH Chemical Genomics Center (NCGC) Pharmaceutical Collection (NPC) and Mechanism Interrogation Plate (MIPE) small molecule collections of approved and investigational compounds against these cell lines; and measured metabolically active cells after 48 hours of compound treatment as a proxy for cell viability.
Assay Submitter: Nathalia J. Martinez, National Center for Advancing Translational Sciences, National Institutes of Health, Rockville, MD, USA; email: natalia.martinez@nih.gov
[1] Shen, M et al. Quantitative high-throughput phenotypic screening of pediatric cancer cell lines identifies multiple opportunities for drug repurposing. Oncotarget 2017 Dec 19;9(4):4758-4772. PMID 29435139.
The cells were obtained from University of North Carolina (UNC), Pediatric Preclinical Testing Program (PPT), and Coriell Institute (CI).
qHTS cell viability assay:
Cells were assayed in growth media at a density of 500-1,000 cells/well. Five microliters of cells were dispensed into 1,536-well, white, solid-bottom, TC-treated plates (Greiner Bio One) using a multidrop dispenser and incubated at 37 degrees C, 5% CO2, under a humidified atmosphere for 5 hours. Twenty-three nanoliters of compounds and controls (neutral control DMSO or positive control bortezomib at final concentration of 2.3 µM) were subsequently transferred by Kalypsys pintool. For primary screens, the MIPE collection was tested at 11-point dilutions (final concentrations range from 0.78 nM to 46 µM) and the NPC collection at 8-point dilutions (final concentrations range from 0.59 nM to 46 µM). Compounds tested in follow-up screens were assayed at 11-point dilutions. Cells were incubated for 48 hours, followed by addition of 3 uL of CellTiter-Glo (Promega). After a 15 min incubation at room temperature, samples were analyzed for luminescence intensity using a ViewLux High-throughput CCD imager equipped with clear filters.
As to `COc1cc([C@@H]2c3cc4c(cc3[C@@H](O[C@@H]3O[C@@H]5CO[C@@H](c6cccs6)O[C@@H]5[C@H](O)[C@@H]3O)[C@H]3COC(=O)[C@H]23)OCO4)cc(OC)c1O`, the Potency is 118 nM (active).
Take `N[C@H]1CN(c2c(F)cc3c(=O)c(C(=O)O)cn(C4C[C@@H]4F)c3c2Cl)CC12CC2` (stereo not given in full): the “activity change, negative = cytotoxic” value was 88.6% (inactive).
Consider `O=C(C=Cc1ccc(CN(CCO)CCc2c[nH]c3ccccc23)cc1)NO`, for which the Potency was 118 nM (active).
With `CC[C@]12C=CCN3CC[C@@]4(c5cc([C@@]6(C(=O)OC)C[C@H]7C[C@@H](C(C)(F)F)CN(Cc8c6[nH]c6ccccc86)C7)c(OC)cc5N(C)[C@H]4[C@@](O)(C(=O)OC)[C@H]1OC(C)=O)[C@@H]32`, the Potency is 1 nM (active).
Same read-out and setting: the value for `CC(C)N1[N]C(=C2C=c3cc(O)ccc3=N2)c2c(N)ncnc21` was 93.5 nM (active).
Consider `O=C(O)CCCCCC(=O)NN=C1CCCC1`, for which the “activity change, negative = cytotoxic” value was 19.8% (inactive).
With `CCc1c(O)cc(O)c(C(=O)c2ccc(OCCN3CCOCC3)c(OC)c2)c1CC(=O)N(CCOC)CCOC`, the Potency is 1180 nM (active).
Turning to `C[C@H](CCC(=O)O)[C@H]1CCC2C3C[C@H](O)[C@@H]4C[C@H](O)CC[C@]4(C)C3CC[C@@]21C` (stereo not given in full), the “activity change, negative = cytotoxic” value is 2.99% (inactive).
Turning to `COc1ccc(S(=O)(=O)Nc2cccnc2Nc2ccc(O)cc2)cc1`, the Potency was 23.5 nM (active).
The same measure, in the same setting: the value for `CN(C)c1ccc2cc(C(=O)N[C@@H](CCCN=C(N)CCl)C(=O)NCc3ccccc3)ccc2c1` was 20900 nM (active); that for `COc1cc(C=CC(=O)CC(=O)C=Cc2ccc(O)c(OC)c2)ccc1O` was 30300 nM (active).
For the molecule `C#C[C@]1(O)CC[C@@H]2[C@@H]3CCC4=CC(=O)CC[C@@H]4[C@H]3CC[C@@]21CC`, the “activity change, negative = cytotoxic” value is 6.58% (inactive).
On to `CCCCOc1ccc(C(=O)Nc2ccc(F)cc2F)cc1`, for which the “activity change, negative = cytotoxic” value is -9.34% (inactive).
On to `CC(C)(C)[C@H](NC(=O)c1ccc(N)c(Cl)c1)C(=O)N1CCC[C@@H]1C(=O)N[C@H](C#N)CC(=O)O`, for which the activity change, negative = cytotoxic is 0.43% [at 4.84 µM] (inactive).
The same measure, in the same setting: the figure for `CC(=O)OC[C@@H]1O[C@@H](n2ccc(=O)[nH]c2=O)[C@H](OC(C)=O)[C@H]1OC(C)=O` is 1.61% (inactive).
The same measure, in the same setting: the figure for `NC[C@H]1O[C@H](O[C@H]2[C@@H](O)[C@@H](O[C@H]3O[C@H](CO)[C@@H](O)[C@H](N)[C@@H]3O)[C@H](N)C[C@@H]2N)[C@H](N)C[C@H]1O` is 25.4% (inactive).
Same read-out and setting: the figure for `C=C1CCC2[C@](C)(CO)C(O)CC[C@]2(C)C1CC=C1C(=O)OCC1O` (stereo not given in full) is 0.773% [at 92.7 µM] (inactive).
For the molecule `COC1=C2C[C@@H](C)C[C@H](OC)[C@@H](O)[C@@H](C)C=C(C)[C@H](OC(N)=O)[C@@H](OC)C=CC=C(C)C(=O)NC(=CC1=O)C2=O`, the Potency was 743 nM (active).
For the molecule `CC(O)(C#Cc1ccc2c(c1)N(c1nc(N)ncc1Cl)CC2)c1nccs1` (stereo not given), the Potency was 13200 nM (active).
Consider `COc1ccc(Nc2nccc(NCCO)n2)cc1`, for which the “activity change, negative = cytotoxic” value was 5.23% (inactive).
`CCN(CC)CCCCNc1ncc2c(n1)N(C)C(=O)N(c1c(Cl)c(OC)cc(OC)c1Cl)C2`: the Potency is 14800 nM (active).
As for `N#Cc1c(NC(=O)c2cccc3ccccc23)sc2c1CCCC2`, the Potency was 332 nM (active).
For the molecule `COc1ccc(CCC(=O)c2c(O)cc(O[C@@H]3O[C@H](CO)[C@@H](O)[C@H](O)[C@@H]3O[C@@H]3O[C@@H](C)[C@H](O)[C@@H](O)[C@@H]3O)cc2O)cc1O`, the “activity change, negative = cytotoxic” value is 23.7% (inactive).
The same measure, in the same setting: the value for `C[C@H]1COc2c(N3CCN(C)CC3)c(F)cc3c(=O)c(C(=O)O)cn1c23` was 68% (inactive).
Same read-out and setting: the value for `Cc1noc(-c2ccc(CSCCC(=O)O)cc2)c1NC(=O)OC(C)c1ccccc1Cl` (stereo not given) was 27% (inactive).
As for `CCOC(=O)[C@H](CCc1ccccc1)N[C@@H](C)C(=O)N1[C@@H](C(=O)O)C[C@H]2CCC[C@@H]21`, the Potency was 20900 nM (active).
Still for that read-out and setting: the figure for `Cc1cc(Nc2ncc3c(n2)N(C)C(=O)N(c2cc(NC(=O)c4cccc(C(F)(F)F)c4)ccc2C)C3)n(C)n1` is 296 nM (active).
For `O=C(O)C=Cc1ccc(Cn2ccnc2)cc1`, the “activity change, negative = cytotoxic” value is 19.7% (inactive).
For `O=C(Nc1nnc(-c2ccco2)o1)c1cc(-c2ccccc2)nc2ccccc12`, the Potency was 7430 nM (active).
As for `CC(=O)OCC(=O)[C@@]12N=C(C)O[C@H]1C[C@H]1[C@@H]3CCC4=CC(=O)C=C[C@]4(C)[C@@H]3[C@@H](O)C[C@@]12C`, the “activity change, negative = cytotoxic” value is 11.7% (inactive).
The same measure, in the same setting: the figure for `CC[C@H]1OC(=O)[C@H](C)[C@@H](O[C@H]2C[C@@](C)(OC)[C@@H](O)[C@H](C)O2)[C@H](C)[C@@H](O[C@@H]2O[C@@H](C)C[C@H](N(C)C)[C@@H]2O)[C@](C)(O)C[C@@H](C)C(=O)[C@H](C)[C@@H](O)[C@]1(C)O` is 14.5% (inactive).
Take `c1cncc(CN2CCC(n3ncc4c(N5CCOCC5)nc(-c5ccc6[nH]ccc6c5)nc43)CC2)c1`: the Potency was 3320 nM (active).
`COc1ccc(Nc2cc(-c3cnc(N)nc3)nc(N3CCOCC3)n2)cn1`: the Potency was 4180 nM (active).
As to `CC(C)(O)CC[C@@H](O)[C@](C)(O)[C@H]1CC[C@@]2(O)C3=CC(=O)[C@@H]4C[C@@H](O)[C@@H](O)C[C@]4(C)[C@@H]3CC[C@]12C`, the “activity change, negative = cytotoxic” value is -2.14% (inactive).
For the molecule `C=C1C[C@@]2(O)O[C@@]3(C[C@H]2C(C)C)[C@H](C)CC[C@H]13`, the “activity change, negative = cytotoxic” value is 17% (inactive).
With `Cn1cc(CNCC2CCN(c3ncc(C(=O)NO)cn3)CC2)c2ccccc21`, the Potency was 74.3 nM (active).
Still for that read-out and setting: the figure for `C[C@]12CC[C@@H]3c4ccc(O)cc4CC[C@H]3[C@H]1CC[C@H]2O` is 16600 nM (active); for `C=C(C)[C@@H]1CC[C@]2(C(=O)O)CC[C@]3(C)[C@H](CC[C@@H]4[C@@]5(C)CC[C@H](O)C(C)(C)[C@@H]5CC[C@]43C)[C@@H]12` it is 18700 nM (active); for `CC(C)C[C@@H](C=O)NC(=O)[C@H](CC(C)C)NC(=O)[C@H](CC(C)C)NC(=O)OCc1ccccc1` (Cbz-Leu-Leu-Leu-aldehyde) it is 105 nM (active).
The same measure, in the same setting: the figure for `C#CCC(Cc1cnc2nc(N)nc(N)c2n1)c1ccc(C(=O)N[C@@H](CCC(=O)O)C(=O)O)cc1` (stereo not given in full) is 118 nM (active).
